Compounds without any hit were thinned out: in the full panel of roughly 83,000, 20% have a hit.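 The test compound was applied at a single concentration to cells in 96-well plates for 48 hours, and percent growth was recorded.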 Values without a mark were called inactive. Calls of active or inactive are those of the source. How the source made its calls: active means growth percent below 10; inactive means the rest.
What follows are compounds tested on UACC-257 melanoma (assay: NCI-60 one-dose screen, 48 h (100 = growth as untreated, 0 = no growth, -100 = all killed)). Settings: 10 µM.

In order of rising growth:
1. COc1cc(/C=C\c2cc(OC)c(OC)c(OC)c2)cc(N/C=C\C(=O)c2c[nH]c3ccccc23)c1OC  33.4%
2. c1ccc([P+](CCC[P+](c2ccccc2)(c2ccccc2)c2ccccc2)(c2ccccc2)c2ccccc2)cc1  37%
3. Nc1c(C(=O)Nc2ccccc2)sc2nc3c(cc12)CCCCC3  41.5%
4. COc1cc(/C=C2\CCCC3=C2NC(C)=NC3c2cc(OC)c(OC)c(OC)c2)cc(OC)c1OC (stereo unspecified)  43.8%
5. COc1ccc(OC)c(C(=O)c2oc3ccc(Br)cc3c2N)c1  49.9%
6. Nc1c(C(=O)Nc2c(Cl)cccc2Cl)sc2nc3c(cc12)CCCCC3  50.7%
7. Cc1cccc(NC(=O)c2sc3nc4c(cc3c2N)CCC4)c1C  54.8%
8. CCC1CCc2nc3sc(C(=O)Nc4ccccc4F)c(N)c3cc2C1 (stereo unspecified)  57.5%
9. CCOC(=O)C1=C(CSC(=S)N(C2CCCCC2)C2CCCCC2)N(C)C(=O)NC1c1ccccc1 (stereo unspecified)  61.4%
10. COc1cc(OC)c(C(=O)/C=C/c2ccc(C(F)(F)F)cc2)c(OC)c1  62.5%
11. Cc1ccc2c(c1)C(=O)C(c1c(-c3[nH]c(=O)c4ccc(C)cc4c3O)c(O)c3ccccc3c1O)=NC2=O  63.1%
12. COc1ccc(-c2cn[nH]c2-c2cc(OC)c3c(c2)OCO3)cc1  66.9%
13. O=C(Nc1ccc(OCc2nnc(-c3ccc(Cl)cc3)o2)c(F)c1)Nc1ccc(Cl)c(Cl)c1  74.4%
14. COc1cccc(C2CC(=O)Nc3c2c(C)nn3-c2nc3ccccc3[nH]2)c1OC (stereo unspecified)  79.1%
15. CN1CCN(c2ccc3cc(-c4nc5ccccc5[nH]4)c(=O)oc3c2)CC1  83.3%
16. COc1ccc(NC(=O)c2cc3ccccc3nc2Nc2cc(OC)c(OC)c(OC)c2)cc1  83.6%
17. COc1ccc2c(c1)C(=O)/C(=C/c1ccc(O)cc1)O2  86.7%
18. COc1ccc(C2=CC(c3ccc(Oc4ccnc5cc(Cl)ccc45)c(OC)c3)c3c(nc(OC)[nH]c3=O)N2)cc1 (stereo unspecified)  87.5%
19. Cc1ccc(Cn2c(-c3nonc3N)nc3ccccc32)cc1  89.6%
20. CCn1c(=O)c2c(=O)c3c4c(oc3oc2c2ccccc21)C(=O)c1ccccc1C4=O  90.6%
21. COC12CC(=O)C(C(C)=O)=C(O)C1(C)c1c(O)c(C)c(O)c(C(C)=O)c1O2 (stereo unspecified)  90.7%
22. O=C(CNc1ccc(Cl)cc1)Nc1ccc(-c2nc3ccccc3s2)cc1  90.9%
23. C=CCn1c(C)nc2ccc(Nc3nc(Nc4ccc(F)cc4)nc4ccccc34)cc21  92.6%
24. O=C1Nc2ccc(Br)cc2C1=N/C=c1\[nH]c(=O)/c(=C/c2ccc(Cl)cc2)s1  95.7%
25. COc1ccc(Cn2cc(COc3cc(/C=C/C(=O)c4cc(OC)c(OC)c(OC)c4)ccc3OC)nn2)cc1  96.1%
26. O=C(CNc1c(Cl)cccc1Cl)Nc1ccc(-c2nc3ccccc3s2)cc1  96.5%
27. Cn1c(-c2nonc2NC(=O)c2ccc(F)cc2)nc2ccccc21  97.2%
28. O=S(=O)(O)CCl  98.5%
29. O=C(CN1CCOCC1)Nc1ccc(-c2nc3ccccc3s2)cc1  101%
30. CC1=C(C#N)C(C)(C)C(C#N)=C(C)N1  103%
31. COC1=CC(c2ccc[nH]2)=N/C1=C\c1[nH]c(C)c(C(=O)CCCCC(=O)Oc2ccc3c(c2)CCC2C3CC[C@]3(C)[C@@H](O)CC[C@@H]23)c1C (stereo partly specified)  103%
32. Cc1nn(-c2ccc(Cl)cc2)c(=O)n1CCOc1ccccc1Cl  105%
33. Cc1ccc(S(=O)(=O)NCCCNc2nccc(-c3c(-c4ccccc4)nc4sccn34)n2)cc1  106%
34. CCCCCCCCCCCCNC(=S)N/N=C/c1ccc(Cl)c(Cl)c1  107%

For COc1cc(C(=O)OCCCCCCCCCCC[P+](c2ccccc2)(c2ccccc2)c2ccccc2)ccc1O, the growth was -21.6% (active).
In the case of COc1cc(C(=O)/C=C/c2cc(C(=O)c3cc(OC)c(OC)c(OC)c3)ccc2OC)ccc1N, the growth is reported as -11.9% (active).
For CC(C)C[C@H](NC(=O)[C@@H](Cc1ccccc1)n1ccc(Nc2ccccc2)cc1=O)B(O)O, the growth was -36.6% (active).
COc1ccccc1CNCCCN1C(=O)c2ccc3c4c(ccc(c24)C1=O)C(=O)N(CCCNCCCCNCCCCN)C3=O was tested, and the growth was -56.2% (active).

Each compound was assayed on M14 melanoma in the same assay as above. Settings: 10 µM unless noted.

In order of falling growth:
1. Cn1c(-c2nonc2NC(=O)c2ccc(F)cc2)nc2ccccc21  106%
2. CCCCCCCCCCCCNC(=S)N/N=C/c1ccc(Cl)c(Cl)c1  105%
3. CC1=C(C#N)C(C)(C)C(C#N)=C(C)N1  102%
4. O=C(CN1CCOCC1)Nc1ccc(-c2nc3ccccc3s2)cc1  101%
5. O=C1Nc2ccc(Br)cc2C1=N/C=c1\[nH]c(=O)/c(=C/c2ccc(Cl)cc2)s1  101%
6. Cc1nn(-c2ccc(Cl)cc2)c(=O)n1CCOc1ccccc1Cl  98.8%
7. O=S(=O)(O)CCl  97.1%
8. COc1ccc2c(c1)C(=O)/C(=C/c1ccc(O)cc1)O2  93.4%
9. COc1ccc(Cn2cc(COc3cc(/C=C/C(=O)c4cc(OC)c(OC)c(OC)c4)ccc3OC)nn2)cc1  90.9%
10. CCn1c(=O)c2c(=O)c3c4c(oc3oc2c2ccccc21)C(=O)c1ccccc1C4=O  89.8%
11. CN1CCN(c2ccc3cc(-c4nc5ccccc5[nH]4)c(=O)oc3c2)CC1  88.8%
12. COc1ccc(C2=CC(c3ccc(Oc4ccnc5cc(Cl)ccc45)c(OC)c3)c3c(nc(OC)[nH]c3=O)N2)cc1 (stereo unspecified)  82.8%
13. c1ccc([P+](CCC[P+](c2ccccc2)(c2ccccc2)c2ccccc2)(c2ccccc2)c2ccccc2)cc1  80.9%
14. COC12CC(=O)C(C(C)=O)=C(O)C1(C)c1c(O)c(C)c(O)c(C(C)=O)c1O2 (stereo unspecified)  66.7%
15. Cc1ccc(Cn2c(-c3nonc3N)nc3ccccc32)cc1  66.4%
16. COc1cccc(C2CC(=O)Nc3c2c(C)nn3-c2nc3ccccc3[nH]2)c1OC (stereo unspecified)  65.4%
17. O=C(Nc1ccc(OCc2nnc(-c3ccc(Cl)cc3)o2)c(F)c1)Nc1ccc(Cl)c(Cl)c1  61.5%
18. COC1=CC(c2ccc[nH]2)=N/C1=C\c1[nH]c(C)c(C(=O)CCCCC(=O)Oc2ccc3c(c2)CCC2C3CC[C@]3(C)[C@@H](O)CC[C@@H]23)c1C (stereo partly specified)  60%
19. COc1cc(OC)c(C(=O)/C=C/c2ccc(C(F)(F)F)cc2)c(OC)c1  59%
20. CCOC(=O)C1=C(CSC(=S)N(C2CCCCC2)C2CCCCC2)N(C)C(=O)NC1c1ccccc1 (stereo unspecified)  56.9%
21. O=C(CNc1c(Cl)cccc1Cl)Nc1ccc(-c2nc3ccccc3s2)cc1  55.7%
22. COc1ccc(NC(=O)c2cc3ccccc3nc2Nc2cc(OC)c(OC)c(OC)c2)cc1  55.1%
23. COc1cc(/C=C\c2cc(OC)c(OC)c(OC)c2)cc(N/C=C\C(=O)c2c[nH]c3ccccc23)c1OC  52.9%
24. C=CCn1c(C)nc2ccc(Nc3nc(Nc4ccc(F)cc4)nc4ccccc34)cc21  45.2%
25. CCC1CCc2nc3sc(C(=O)Nc4ccccc4F)c(N)c3cc2C1 (stereo unspecified)  44.4%
26. O=C(CNc1ccc(Cl)cc1)Nc1ccc(-c2nc3ccccc3s2)cc1  44.2%
27. Nc1c(C(=O)Nc2c(Cl)cccc2Cl)sc2nc3c(cc12)CCCCC3  43.8%
28. Cc1ccc2c(c1)C(=O)C(c1c(-c3[nH]c(=O)c4ccc(C)cc4c3O)c(O)c3ccccc3c1O)=NC2=O  35.7%
29. Cc1ccc(S(=O)(=O)NCCCNc2nccc(-c3c(-c4ccccc4)nc4sccn34)n2)cc1  30.5%
30. COc1ccc(OC)c(C(=O)c2oc3ccc(Br)cc3c2N)c1  27.3%
31. Cc1cccc(NC(=O)c2sc3nc4c(cc3c2N)CCC4)c1C  19.1%
32. COc1ccc(-c2cn[nH]c2-c2cc(OC)c3c(c2)OCO3)cc1  16%

COc1cc(/C=C2\CCCC3=C2NC(C)=NC3c2cc(OC)c(OC)c(OC)c2)cc(OC)c1OC (stereo unspecified) was tested, and the growth was -42% (active).
In the case of COc1cc(C(=O)OCCCCCCCCCCC[P+](c2ccccc2)(c2ccccc2)c2ccccc2)ccc1O, the growth is reported as -24.5% (active).
With Nc1c(C(=O)Nc2ccccc2)sc2nc3c(cc12)CCCCC3 the growth was 6.74% (active).
COc1cc(C(=O)/C=C/c2cc(C(=O)c3cc(OC)c(OC)c(OC)c3)ccc2OC)ccc1N was tested, and the growth was -52.9% (active).
For CC(C)C[C@H](NC(=O)[C@@H](Cc1ccccc1)n1ccc(Nc2ccccc2)cc1=O)B(O)O, the growth was 9.32% (active).
COc1ccccc1CNCCCN1C(=O)c2ccc3c4c(ccc(c24)C1=O)C(=O)N(CCCNCCCCNCCCCN)C3=O was tested, and the growth was -5.69% (active).
